Assay outcomes deposited in PubChem BioAssay by National Center for Advancing Translational Sciences (NCATS).
DRD3 antagonist: blocks the human D3 dopamine receptor; AID 652054; 360,000 tested, 2.5% active; D3R cells, DiscoveRx beta-arrestin luminescence, antagonist mode; stronger effect = lower value; max response, negative = inhibition, %; in the data active = max response below about -50%; inconclusive = no clear call, values can overlap the other calls; note: % is set by controls: 0 for no effect and ±100 for the full control effect
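Cells expressing the human receptor were seeded at 1500 cells/well, incubated overnight at 37 degrees C in 5% CO2, then exposed to library compounds with dopamine controls for 90 minutes at 37 degrees C before luminescent detection.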
D1 agonist: human D1 receptor agonism; HEK293 T-REx D1 cells, calcium flux, agonist mode; activation, % at 2 µM; 360,000 tested, 1% active; AID 504660; in the data active = activation above about 30%; note: 0% is about no effect
Target sequence (P21728 whole entry, looked up): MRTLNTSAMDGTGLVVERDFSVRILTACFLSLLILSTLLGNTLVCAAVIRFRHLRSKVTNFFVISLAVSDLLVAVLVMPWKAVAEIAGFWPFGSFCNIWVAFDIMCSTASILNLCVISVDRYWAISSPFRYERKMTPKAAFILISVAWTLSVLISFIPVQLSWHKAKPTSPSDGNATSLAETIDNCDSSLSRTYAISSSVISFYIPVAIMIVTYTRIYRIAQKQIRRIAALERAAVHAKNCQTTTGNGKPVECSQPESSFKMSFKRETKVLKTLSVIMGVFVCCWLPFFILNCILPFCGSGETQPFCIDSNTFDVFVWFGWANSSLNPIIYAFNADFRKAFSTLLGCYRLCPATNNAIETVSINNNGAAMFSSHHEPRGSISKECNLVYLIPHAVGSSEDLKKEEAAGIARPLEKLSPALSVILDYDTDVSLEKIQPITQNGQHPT
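Tetracycline-induced HEK293 TREx D1 cells, force-coupled to calcium signalling, were dye-loaded with a no-wash calcium kit. Compound was pin-added after a 10 s baseline. Fluorescence was read kinetically at 1 cycle/s for 180 s, with calcium rises flagged as agonism.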
D1 antag: antagonists of human D1 dopamine receptor | activity change, negative = inhibition, % at 10 µM | HEK293 TREx D1 cells, calcium flux, dopamine EC80; stronger effect = lower value | AID 504652 | P21728 | 360,000 tested, 3.2% active; in the data active = activity change below about -30%; note: % is set by controls: 0 for no effect and ±100 for the full control effect
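Allosteric or orthosteric antagonism assessed as attenuation of the calcium response to EC80 dopamine, added 180 s after compound, in induced HEK293 Trex D1 cells loaded with no-wash calcium dye.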
D1 PAM: enhances dopamine response at the human D1 receptor; P21728; HEK293 TREx D1 cells, calcium flux, dopamine EC20 potentiation; potentiation, % at 10 µM; 360,000 tested, 0.036% active; AID 504651; in the data active = potentiation above about 30%; note: 0% is about no effect
D3 ag: D3 dopamine receptor (human) agonism; D3R DiscoveRx beta-arrestin cells, luminescence, 90 min; max activation, %; 410,000 tested, 0.58% active; in the data active = max activation above about 30%; note: 0% is about no effect
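Cells at 1500/well, incubated overnight, then treated with pinned compounds (dopamine as control) for 90 min at 37 degrees C. DiscoveRx reagent added for 30 - 60 minutes at room temperature; luminescence read.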
* hit, by the source's call; ? = inconclusive; · = no result shown. Rows were chosen to be rich in hits. Some 6.1% of all compounds tested hit in one or more screens of this group.

SMILES	DRD3 antagonist	D1 agonist	D1 antag	D1 PAM	D3 ag
COCCCNC(=O)CCc1c(C)c2cc3c(C)coc3cc2oc1=O	14.3	7.3	-56.5*	-3.5	15.8
CCCCCCCCN1C(=O)[C@H](CC(=O)NCCc2ccccc2OC)C[C@@]2(C(=O)OC)CCCCC=C12	19.4	·	·	·	-4.4
CN1CCN(c2ccc(NC(=O)c3ccc([N+](=O)[O-])o3)cc2Cl)CC1	?	3.4	1.0	-12.8	-16.7
COc1ccccc1CNS(=O)(=O)c1ccc(-n2cnnn2)c(C)c1	0.5	6.8	-30.7*	-8.3	18.8
CCC(C(=O)NC1CCCC1)n1c(-c2ccnc3ccccc23)nc2ccccc21 (centres undefined)	-3.3	·	·	·	10.4
COc1cccc(Oc2nnnn2-c2ccccc2)c1	13.6	0.8	1.5	0.1	1.1
O=C(COC(=O)CNC(=O)c1ccc(Br)cc1)Nc1nnc(-c2ccccc2)o1	26.7	4.5	-37.8*	0.0	3.9
CC(C)OP(=O)(c1ccc(N(C)C)cc1)C(Nc1ccccc1)c1cccnc1 (centres undefined)	-3.3	0.9	-31.1*	-8.0	-2.1
COC1c2ccccc2C(=O)N1Cc1ccc(F)cc1 (centres undefined)	-0.1	2.4	-1.5	-3.5	-1.0
CCOC(=O)CSc1nnc2n(-c3ccccc3)c(=O)c3c4c(sc3n12)COC(C(C)C)C4 (centres undefined)	·	0.4	-6.9	-3.5	-2.5
COCCNc1nc(Oc2ccccc2)c2sccc2n1	-7.7	·	·	·	-0.1
CCCCCn1c(=N)n(CC(O)COc2ccccc2OC)c2ccccc21 (centres undefined)	?	26.0	-1.0	-3.2	-6.1
COc1ccccc1N/C=C/c1onc(C)c1[N+](=O)[O-]	-3.4	140.1*	-12.4	-3.0	-4.8
CCOC(=O)c1cc(C#N)c(Oc2ccc(F)cc2)nc1-c1ccccc1	47.5	7.8	-34.7*	-1.6	0.9
Fc1cccc(CN2CCC(Cc3ccccc3)CC2)c1	-52.6*	-4.1	10.9	-5.9	-4.6
Cc1ccc2cccc(S(=O)(=O)Nc3c(C)n(C)n(-c4ccccc4)c3=O)c2n1	11.3	4.2	-4.6	-0.6	-14.4
O=C(CSc1ccc2ccccc2c1)NCCc1ccc(O)c(O)c1	11.5	4.7	-19.7	1.4	68.6*
Cc1ccc(-c2nc3ccccc3nc2-c2ccccc2)cc1	20.8	3.9	-5.8	1.0	-3.3
COCCN1C(=O)COc2ccccc2C1C(=O)Nc1ccc2c(c1)OCCO2 (centres undefined)	16.5	·	·	·	1.8
CCOC(=O)c1ccc(NC(=O)CCc2c(C)nc3c(-c4ccc(F)cc4)c(C)nn3c2C)cc1	·	1.7	-1.6	-4.0	-6.4
Cc1ccc2[nH]c(=O)c3cc(C(=O)NC(C)C)sc3c2c1	5.8	7.4	4.1	-1.6	1.4
Cc1ccc(-c2noc(CCC(=O)NC3CCN(Cc4ccccc4)CC3)n2)cc1	1.4	27.8	-20.0	-2.8	-2.2
NS(=O)(=O)c1ccc(NC(=O)COC(=O)C2(c3ccccc3F)CCCC2)cc1	-3.0	1.0	-33.6*	-7.0	-5.3
CN(C)S(=O)(=O)c1ccc(C(=O)OCC(=O)Nc2cccnc2Cl)cc1	6.8	7.9	-33.2*	2.8	2.0
O=C(CCN1CCN(C(=O)c2ccccc2)CC1)c1ccc(Br)cc1	-20.5	6.7	1.1	-7.2	-25.3
SMILES	DRD3 antagonist	D1 agonist	D1 antag	D1 PAM	D3 ag
CCn1nc(C)cc1C(=O)N1CCCC(C(=O)c2ccc3ccccc3c2)C1 (centres undefined)	?	0.1	-4.6	-1.1	10.0
CCCCc1nc(SCc2ccc([N+](=O)[O-])cc2)n[nH]1	-14.2	1.2	-30.1*	-0.9	-4.3
O=C(COc1ccc([N+](=O)[O-])cc1)NNC(=O)Nc1ccc([N+](=O)[O-])cc1	?	15.0	-22.3	-6.2	-7.0
COc1ccc(O)c(CN2CCCC(C(=O)Nc3cccc(-n4cccn4)c3)C2)c1 (centres undefined)	1.0	4.4	-67.7*	-7.0	-10.7
Cc1cc(C)cc(N=Cc2ccc([N+](=O)[O-])s2)c1	?	2.5	-1.8	1.1	-2.7
CC1CCN(C(=O)c2ccc(NS(=O)(=O)c3ccccc3)cc2)CC1	-4.8	7.5	-31.8*	-7.6	3.1
CCCCNC(=O)CCCn1c(=O)c2ccccc2n(CC(=O)Nc2ccccc2OCC)c1=O	·	0.7	10.4	0.7	7.7
CCOc1ccccc1NC(=O)Cn1c(=O)nc(-c2ccccc2F)c2cc(Cl)ccc21	·	-2.8	-43.0*	1.7	0.3
CC(=O)c1ccc(NC(=O)Cn2nc(N3CCN(c4ccccc4)CC3)ccc2=O)cc1	·	4.7	6.3	-1.1	6.2
CC(C)(C)n1c(O)c2ccc(C(=O)N=NC(=O)c3ccccc3)cc2c1O	-14.7	9.4	-31.0*	-0.4	-7.7
COc1cc2c(cc1OC)[C@@H]1Cc3ccc(OC)c(OC)c3CN1CC2	-99.2*	2.5	-53.3*	-5.8	-33.8
Cc1cc(C)c2[nH]c(=O)c(CN(Cc3cccs3)C(=S)NCC3CCCO3)cc2c1 (centres undefined)	13.9	-0.7	-31.3*	-6.1	2.8
O=C1CCCC2=C1C(c1ccc(O)c(Br)c1)C1=C(CCCC1=O)N2c1ccccc1	-1.8	9.5	-36.5*	0.6	10.0
OCCC1CN(Cc2cc(F)ccc2F)CCN1CCCc1ccccc1 (centres undefined)	-85.6*	0.2	4.2	-7.0	-17.7
Cc1cc(NC(=O)c2cnc3c(-c4ccccc4)c(C)nn3c2C)ccc1Br	·	6.2	-8.3	-6.9	34.0*
COC(=O)c1ccccc1NC(=S)NC(NC(=O)c1ccccc1[N+](=O)[O-])C(Cl)(Cl)Cl (centres undefined)	-50.6*	1.5	1.5	1.5	-7.6
COc1ccc(NC2CCCN(C(=O)Cn3ccc(C)n3)C2)cc1OC (centres undefined)	24.6	1.7	-6.2	2.4	4.8
O/C=c1\ccc2cccc3nc(C(F)(F)F)nc1c23	35.1	17.3	-3.6	-8.6	8.0
COc1cc(/C=C(\C#N)c2[nH]nc(N)c2C#N)cc(OC)c1O	-25.4	36.2*	5.4	2.6	-1.9
O=C1NC(CCc2ccccc2)C(=O)N1CCOc1ccccc1 (centres undefined)	-22.3	3.1	54.0	-5.4	-8.4
COc1ccc(NC(=O)c2c(C)oc3ccc(O)c(CN4CCN(Cc5ccccc5)CC4)c23)cc1	·	1.8	-10.7	0.4	-1.8
